Here are results for 45 compounds from PubChem BioAssay AID1851 (National Center for Advancing Translational Sciences (NCATS), 2009).

The whole screen tested about 16,000 compounds, of which about 2,600 (16%) were called active. About 20% were inconclusive and are not listed. Many of the other results were omitted from the sample, so actives are more common in it than they were. A number with no mark means an inactive call. Calls follow the shape of the dose curve; as a rule, active = well fitted curve in the direction sought with a large enough effect; inconclusive = small, poorly fitted or top-dose-only effect, or effect the other way; inactive = no such curve, though single readings can be large or run the other way.
% is scaled to controls: 0 for no effect and ±100 for the full control effect.

In the assay the target is Cytochrome P450 2D6 (Homo sapiens) (UniProt P10635). Put plainly: Cytochrome panel assay with activity outcomes. To be noted: recombinant CYP, pro-luciferin dealkylation, luminescence, p450-cyp2d6; series mostly up to 57.1 µM; activity, negative = inhibition: at the top concentration.
Sequence of Cytochrome P450 2D6 (Homo sapiens) (P10635 whole entry, looked up): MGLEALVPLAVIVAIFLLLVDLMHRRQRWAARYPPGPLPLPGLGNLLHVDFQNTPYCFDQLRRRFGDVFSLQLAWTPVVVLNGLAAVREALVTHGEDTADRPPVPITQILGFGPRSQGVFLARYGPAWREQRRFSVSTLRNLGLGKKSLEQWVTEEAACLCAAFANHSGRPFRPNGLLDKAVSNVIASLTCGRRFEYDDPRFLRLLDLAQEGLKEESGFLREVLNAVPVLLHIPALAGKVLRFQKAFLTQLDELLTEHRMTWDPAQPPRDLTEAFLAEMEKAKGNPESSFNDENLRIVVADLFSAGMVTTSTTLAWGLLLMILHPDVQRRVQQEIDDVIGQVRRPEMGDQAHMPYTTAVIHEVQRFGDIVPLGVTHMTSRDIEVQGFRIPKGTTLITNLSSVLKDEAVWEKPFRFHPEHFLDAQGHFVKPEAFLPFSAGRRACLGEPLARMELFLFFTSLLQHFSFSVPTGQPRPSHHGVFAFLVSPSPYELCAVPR
Regarding `COc1c2c(cc3c1OCO3)CCN(C)C2`, the concentration at half-maximal activity (AC50) is 3.98 µM (active).
Regarding `O=C(Nc1cccc(F)c1)N1CC2(CCN(C(=O)Oc3ccccc3)CC2)C1`, the “activity, negative = inhibition” value was -4.33%.
Turning to `Fc1ccccc1CCNCc1cccc(Cl)c1Cl`, the AC50 is 0.0794 µM (active).
As to `CC(C(=O)c1c[nH]c2ccccc12)N1CCSCC1` (stereo not given), the AC50 is 6.31 µM (active).
Turning to `CCOC(C(=O)OCCCN(CC)CC)(c1ccccc1)c1ccccc1`, the AC50 was 2 µM (active).
On to `Clc1cncc(N2CCNCC2)n1`, for which the “activity, negative = inhibition” value is -5.59%.
Consider `CP(=O)(O)C1=CCNCC1`, for which the “activity, negative = inhibition” value is -1.3%.
On to `O=C1/C(=C\c2ccccc2)C[C@@]2(O)[C@H]3Cc4ccc(O)c5c4[C@@]2(CCN3CC2CC2)[C@@H]1O5`, for which the “activity, negative = inhibition” value is 12.5%.
The same measure, in the same setting: as for `C/C(=N\OC(=O)NC(C)C)c1sc(-c2ccc(Cl)cc2)nc1C`, the figure is -20.1%; as for `C[C@@]12CC[C@H]3[C@@H](CCC4=C(O)C(=O)CC[C@]43C)[C@H]1CCC2=O`, -13.5%; as for `Oc1ccc2c3c1O[C@H]1c4c(c5ccccc5n4Cc4ccccc4)C[C@]4(O)[C@H](C2)N(CC2CC2)CC[C@@]314`, -5.11%.
Turning to `CCCCN1C(=O)C(C2c3ccccc3C(=O)N2Cc2ccccc2)C(=O)NC1=S` (stereo not given), the AC50 entry is “inactive”.
In the case of `CC[C@H](C)[C@@H]1O[C@]2(CC[C@@H]1C)C[C@H]1C[C@H](CC=C(C)[C@@H](O[C@@H]3C[C@H](OC)[C@H](O[C@@H]4C[C@H](OC)[C@H](O)[C@H](C)O4)[C@H](C)O3)[C@@H](C)C=CC=C3CO[C@@H]4[C@@H](O)C(C)=C[C@@H](C(=O)O1)[C@]34O)O2`, the “activity, negative = inhibition” value is -16.5% [at 25.6 µM].
For `NC[C@@H](O)CSP(=O)(O)O`, the “activity, negative = inhibition” value is 3.14% [at 11.4 µM].
Still for that read-out and setting: as for `O=C(O)[C@H]1C[C@@H]1[C@H](NP(=O)(c1ccccc1)c1ccccc1)c1ccccc1`, the figure is 10.1%.
The same measure, in the same setting: as for `CC1=NN(c2ccc(S(=O)(=O)O)cc2C)C(=[OH+])[C@H]1N=Nc1cc(S(=O)(=O)O)ccc1C(=O)O.O.[Cr]`, the figure is -4.46% [at 11.4 µM].
Regarding `CN1CCc2nc3sc(C(=O)NC(C)(C)C)c(N)c3cc2C1`, the “activity, negative = inhibition” value is -24.5%.
For the compound `NCCSC(c1ccccc1)c1ccccc1`, the AC50 is 0.794 µM (active).
Still for that read-out and setting: as for `COc1ccc2c3c1O[C@@H]1C(=O)CC[C@@]4(O)[C@@H](C2)N(CC2CC2)CC[C@]314`, the figure is 5.01 µM (active).
Turning to `CC(=NCCN1CCOCC1)c1c(O)n(Cc2ccccc2)c(=O)[nH]c1=O`, the “activity, negative = inhibition” value was -0.802%.
Same read-out and setting: the value for `CC[N+](CC)(CCCNC1=CC(=O)C(NCCC[N+](CC)(CC)Cc2ccccc2)=CC1=O)Cc1ccccc1` was -11.7%.
Regarding `COCCn1c(SCc2nc3sc(C(=O)OC)c(C)c3c(=O)[nH]2)nc2ccccc21`, the AC50 was 10 µM (active).
For the compound `Oc1cccc2cccnc12`, the “activity, negative = inhibition” value was 8.63% [at 11.4 µM].
Same read-out and setting: the value for `O=C1C=C2C=C[C@H]3C[C@@]2(O1)[C@H]1CCCCN31` was 1.85% [at 25.6 µM]; that for `CO[C@@H]1CC=C2CCN3CCC4=C(CC(=O)OC4)[C@]23C1` was -6.15%.
Same read-out and setting: as for `CN(C)CCCNc1c2c(nc3ccc(Cl)cc13)CCCC2`, the figure is 9.14% [at 11.4 µM].
As to `c1ccc(CCN2CCCCCC2)nc1`, the activity, negative = inhibition is -18.4% [at 11.4 µM].
The same measure, in the same setting: the value for `O=C1Nc2ccc(I)cc2/C1=C/c1cc(Br)c(O)c(Br)c1` was 5.11%; that for `COCCCN1CCN(c2nnc3n2-c2sc(Br)cc2C(c2ccccc2Cl)=NC3)CC1` was 9.92%.
The same measure, in the same setting: as for `CC(=O)Nc1ccccc1C(=O)OCC(=O)c1ccc2ccccc2c1`, the figure is 29.5%; as for `COc1ccc2[nH]cc(CCN)c2c1`, -16.5%.
The same measure, in the same setting: as for `CC(C)C12CN3CC(C(C)C)(CN(C1)C3c1cccnc1)C2=O` (stereo not given), the figure is -8.2%.
Turning to `O=C(c1cc2cc3ccc(Cl)cc3nc2o1)N1CCC2(CC1)OCCO2`, the AC50 entry was “inactive”.
As to `O=C1c2ccccc2-c2cc([N+](=O)[O-])c([N+](=O)[O-])cc21`, the AC50 was 3.16 µM (active).
Regarding `N#Cc1ccc(CN2CC[C@@]3(CCCN(C(=O)Oc4ccccc4)C3)C2)cc1`, the AC50 is 3.16 µM (active).
Turning to `CCC12C=CCN3CCC4(c5cc(Br)c(OC)cc5N(C)C4C(O)(C(=O)OC)C1OC(C)=O)C32` (stereo not given), the AC50 is 2.51 µM (active).
Consider `CN(C)CCC=C1c2ccccc2CCc2ccccc21`, for which the AC50 was 7.94 µM (active).
As for `CNCCc1ccc(O)c(O)c1`, the “activity, negative = inhibition” value was -2.02%.
Same read-out and setting: the value for `CS(=N)(=O)CC[C@H](N)P(=O)(O)O` (stereo not given in full) was -6.15% [at 11.4 µM].
`CCCc1cc2c(n1CCO)C(C)C1CN(C(=O)c3ccccc3)C(C)(C(=O)OC)C21` (stereo not given): the “activity, negative = inhibition” value was -9.47%.
As for `O=C(O)[C@@H]1[C@H](C(=O)O)[C@]2(Cl)C(Cl)=C(Cl)[C@@]1(Cl)C2(Cl)Cl`, the “activity, negative = inhibition” value was -8.74% [at 11.4 µM].
The same measure, in the same setting: the value for `FC(F)(F)c1nc2ccc(SSc3ccc4nc(C(F)(F)F)[nH]c4c3)cc2[nH]1` was -8.27% [at 11.4 µM]; that for `CCCc1cc2c(n1Cc1ccc(C)cc1)C(C)C1CN(C(=O)c3ccccc3)C(C)(C(=O)OC)C21` (stereo not given) was -18%; that for `O=[As](O)(O)c1ccc2nc3cc([As](=O)(O)O)ccc3nc2c1` was 14.5% [at 11.4 µM].
For `C[C@]1(C(=O)O)[C@@H]2CC[C@@H](O2)[C@@]1(C)C(=O)O`, the “activity, negative = inhibition” value is -0.463%.
